Measured values reported in the supplement of paper PMC3334620.
Over roughly 33,000 sequences, “E-score (-0.5 to 0.5)” has its median near -8e-05; the highest 2% begin near 0.23. What follows is part of a selection rich in the highest values, with near analogues and random picks from the rest.

These sequences were tested against T1, Nrg2 (UniProt P38082) (assay: PBM E-score (8-mer binding enrichment) (E-score (-0.5 to 0.5)); higher = stronger / more preferred TF binding). Details: protein concentration: 100 nM; construct: GST-full length.
T1 sequence: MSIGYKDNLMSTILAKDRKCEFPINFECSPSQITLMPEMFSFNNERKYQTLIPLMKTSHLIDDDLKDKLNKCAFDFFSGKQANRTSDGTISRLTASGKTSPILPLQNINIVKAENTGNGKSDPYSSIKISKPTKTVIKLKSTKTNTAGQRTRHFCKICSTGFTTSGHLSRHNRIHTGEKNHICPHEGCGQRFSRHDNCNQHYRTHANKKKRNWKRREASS
Experimental: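 Universal 'all 10-mer' protein binding microarrays (Agilent AMADID 015681) probed with GST-tagged S. cerevisiae TFs (full-length or DBD) made by in vitro transcription/translation (PURExpress), about 100-200 nM. Bound TF was detected with fluorescent anti-GST. Each ungapped 8-mer (which stands for itself and its reverse complement) is scored by the PBM enrichment score (E-score), a modified Wilcoxon-Mann-Whitney statistic from -0.5 to +0.5, computed with the Universal PBM Analysis Suite. Scale: above 0.35 generally sequence-specific binding.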

Sequence | PBM E-score
AGGGGTAG | -0.0372
AAAGAGGC | -0.228
ATCCGTAA | -0.136
AGATCTAC | 0.00881
CTATGATA | 0.0584
TAGTATCA | 0.283
CTAATATA | 0.13
CTCGATTC | 0.15
AGCTATCC | -0.208
AACTACAT | -0.038
ATTGAACG | -0.0983
AATTGCTC | -0.145
CTGCTTTC | 0.104
AGAAGCCC | -0.0779
CTTATAAA | 0.131
CACCTCCC | -0.294
ATTGTGCA | 0.0869
CTAGTCAC | -0.122
CCAGATAC | -0.0175
CTATTCGC | 0.0444
ACCCTGAC | 0.334
GTTTACTA | 0.155
AGCGATCA | -0.156
TAATAAGA | 0.0444
ACTAATCG | 0.278

Sequence | PBM E-score
CAACCCTC | 0.0136
GACCCTGC | 0.331
GTAACCAA | 0.0617
CCACGGGC | -0.139
GTATCGAC | 0.123
GTGCCAAA | -0.0122
CGGGCCCA | -0.128
AAGAATGG | 0.0626
AGTCCATA | 0.0684
ACGAATTA | 0.1
ACTCAATC | 0.0391
ACAGGGCC | 0.295
CCTATCGC | -0.134
ATCGTGCG | 0.272
CCTGATAG | -0.153
GAACTAGA | 0.0203
ACCAGCAA | 0.245
GTTAACTA | 0.273
CCACCAGA | 0.0154
GCATGATA | 0.0399
TAATTCCA | 0.0521
TCGCAGAA | -0.114
CCGCCCAG | -0.0404
ATATTAAT | 0.286
ATTTACTC | 0.271

Sequence | PBM E-score
CAGGCGCA | -0.114
GCCCTGAC | -0.00086
CTATACTA | 0.111
ACTCCCCA | -0.0321
AATCGAAC | 0.169
ACGATACA | -0.0148
CGGCATTA | 0.0976
TAGAGCGA | -0.079
CTTGGAAA | 0.0285
ATTGAGAC | 0.0341
CGAGGAAC | 0.269
CCAACCTA | -0.118
CTAGTACA | 0.0576
CGATCCTA | 0.00763
GAGGTGCC | -0.0447
CAGAGCTG | -0.0821
GCTCGAAC | 0.191
AAGCCACC | -0.198
GATAAATC | 0.023
CTGGTGGC | 0.00474
AGCGCACT | -0.0126
CAAGGGAA | 0.0785
AGGGGACC | 0.225
GCCCTGTA | 0.208
GGGAGGAC | 0.0465

Sequence | PBM E-score
AATGGAAC | 0.108
GTCGGAAA | 0.234
CCCTGCCC | -0.1
AATCATAG | 0.235
CACCTGAA | 0.0424
CCCACCCC | 0.177
GCTCAGCA | -0.133
ATTCGGGA | 0.0112
AAATTCGC | 0.234
AAAGATAA | 0.112
GGGACAAA | 0.11
AGGGTCCA | 0.439
ACGACCAT | -0.0998
AGTAATAT | 0.137
GATTCGAC | 0.141
AATAATAA | 0.0987
ATCAAAAT | -0.0176
TCATGCAA | 0.192
CAAAAGGA | -0.0703
ATATCGAC | 0.255
AATATTAA | 0.295
AATCATAT | 0.0761
GATGCGGC | -0.094
CTCATCCC | -0.234
CGGAACAC | 0.264

Sequence | PBM E-score
ATGGCCCA | -0.0568
GACAGTAA | 0.0902
ACTCATTC | 0.117
ACCCTGTG | 0.289
AAAGGGTC | 0.318
AAGGACTC | -0.0561
TAGCATGA | 0.149
CATGGGCA | 0.0918
TCCAGACA | -0.0642
ATACTCGA | 0.0646
CGTCACAC | -0.0186
TAATAACA | 0.00017
GCGCGCGA | 0.251
ACTGAACC | -0.111
GTCGTTTA | -0.00227
GGGACGAA | 0.0439
GCCCCTGA | 0.292
AAGCAGTA | -0.0813
ACCCGCGC | 0.229
GATTCGCA | 0.121
ACCAGGGA | 0.122
TAAGAGGA | -0.0476
CGAGATAG | 0.0116
CGAGCGAG | 0.249
ACTCAGGG | 0.294

Sequence | PBM E-score
CAGCAACA | 0.159
CTAAGGAA | 0.0506
CGCGACCA | 0.23
TCAGATGA | 0.148
CGCGCGAG | 0.245
TTATATAA | 0.192
CCACCACG | 0.00854
TGAGTTAA | 0.0318
GACTCTCA | -0.0326
GCAATAGC | 0.133
CAGCAACG | 0.251
ATTAACAA | 0.179
CGTTTTTC | -0.117
CTTACTAA | 0.0213
AGTAGTTG | 0.253
GCGTTAGA | 0.0176
AACGACTC | -0.253
CTTAACTA | 0.0617
ATTTCCCA | 0.153
AACTACTG | 0.0512
AATAAGAT | 0.0228
AGTTTGGG | 0.0374
GATTCAAC | 0.00265
AAGAGAAG | -0.0556
CCACTGTA | 0.064

Sequence | PBM E-score
CAGAGACG | 0.0459
ATTACAGA | 0.0258
CATCAGGG | 0.229
CTCTCAAC | -0.121
CTTAACAC | 0.0347
ATCCGATA | 0.00821
CTATGACA | -0.012
TCATTAAA | 0.35
CGTGTCCC | -0.104
ATCTGAGG | 0.0579
ATCCCTGC | 0.157
AATCTCGG | 0.0273
CATTGCAA | -0.00795
CAGATGGC | -0.107
GGCTAGCC | -0.297
TACCTGAA | 0.0117
ATTGAGAA | 0.232
AATATTAT | 0.219
CGCGCGGA | 0.227
GTACGAGA | 0.0861
ATATAAAT | 0.252
GTATGCGA | 0.136
CGCGGGCA | 0.281
